# Changes are numbered by the printed parent chain. The full ranking holds about 24,000 sequences; the median of “enrichment r” is about 0.99, and the highest 2% start at about 3.7. The sample as a whole holds a higher share of the highest values than the screen did.
# T1: UNK ZnF1-3 (human, UniProt Q9C0B0 31-174)
# T1 sequence: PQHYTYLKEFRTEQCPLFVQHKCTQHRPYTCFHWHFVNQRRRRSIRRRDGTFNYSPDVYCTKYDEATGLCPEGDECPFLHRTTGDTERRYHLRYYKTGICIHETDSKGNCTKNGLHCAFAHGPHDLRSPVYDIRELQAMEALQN
# B1: chr8:26227902:26227903:+_ENSG00000221914_ENST00000315985|hu_hu|motif|central (ssRNA)
# RNA: GGGAGUUCUACAGUCCGACGAUCGGAAUGCCAACCCUAAUUCACUUUGUCUUGAAAUAUAUACAGAUUGUUUGUAGUAGCGGCGGCAAUGAUAUUUUCCUUGGGGUGCCAGGCUGUGUGAAGGAUUUUCUUAUUGAAGUCUAGCAACAGAGGAUUGAGCAUCA
# B2: 16983635_16983755_221_5pUTR_ENSMUSG00000063358_ENSMUST00000069107|mouse|control|control (ssRNA)
# RNA: GGGAGUUCUACAGUCCGACGAUCGACCAUCUCCGGGCCCGCCGCCGCCGCCGCCGCCAUGUUGGCUGCACAGCCGCCGCCGCCGCCGCCGCCGCCGCGUUCGGUUCGACGCUUCGCGGCUGCCGCUCGACUUAUGCUGCGCUUCAACAGAGGAUUGAGCAUCA
# B3: chr3:179287964:179287965:+_ENSG00000136518_ENST00000429709|hu_hu|hu_hu_hu_mus_True|18_18 (ssRNA)
# RNA: GGGAGUUCUACAGUCCGACGAUCCUUGAGUGGUGAGAUGGCCUCCAUGUUCUCCCUGGGCACGCGGAGGGCAUUGGUGUCUAUGUAGUAGGUGGGCCCGCCCUGCUUGCCUUUGUCGCCAUCUAUUUCCAUCAUUGUACUUCCCAACAGAGGAUUGAGCAUCA
# B4: chr5:171327072:171327073:-_ENSG00000072803_ENST00000265094|hu_hu|FALSE|FALSE (ssRNA)
# RNA: GGGAGUUCUACAGUCCGACGAUCUACCAGCUCUGCUGCACACAGAGACCUGGCAUCCAGGUACGAAAGAAUGUUUUCUGCUAUGUGAUCUAAGCCUUGCUCUGGUAAAGCGGUAAUAAAGUCCCGCUGCAACAUGGGCUUCAGCAACAGAGGAUUGAGCAUCA
# B5: 97033003_97034721_1993_CDS_ENSG00000121152_ENST00000240423|human|control|control (ssRNA)
# RNA: GGGAGUUCUACAGUCCGACGAUCCCUGUGGUUUGCCUCUGCAUCUGCCUCCUUUCCGGAGAGCGCUGUCAGCAGACUCCACAUGCUCUGCUUCAGUUUCUUCAUGUCCAUCUUUUUGGCAGUCUUGGCAUAGUGAAUUUCAAUCAACAGAGGAUUGAGCAUCA
# B6: chr2:151796264:151796265:-_ENSMUSG00000027459_ENSMUST00000062047|mus_mus|motif|central (ssRNA)
# RNA: GGGAGUUCUACAGUCCGACGAUCUGUUCGGCUGGCCUCAGAUGGGGACACAGGACUAUCACACAAGUUGAUGAGGCUGCGGAGGAUGUCGAGGUCCAGUUGGGGCCGGCGGCCAGAACAGGGCAGGACUCGGCGACUGGGUGUCAACAGAGGAUUGAGCAUCA
# B7: chr17:38438176:38438177:+_ENSG00000171475_ENST00000323571|hu_mus|FALSE|FALSE (ssRNA)
# RNA: GGGAGUUCUACAGUCCGACGAUCCCCCCUGACCAUGUAGCUAGGGACUGAGAGUCACAGGGAAGGGAAAGCUUACACCUGGAAUGUGAAGAAUCUGAUUUACAGCUGAUGGCAGGUUGGGUUUCCAGAAGGGCAGACAGCGCACAACAGAGGAUUGAGCAUCA
# B8: chr14:76904430:76904431:+_ENSMUSG00000022010_ENSMUST00000022587|mus_mus|mus_mus_mus_hu_True|8_98 (ssRNA)
# RNA: GGGAGUUCUACAGUCCGACGAUCUGCAGCCAAAAACAGAGAGAGGGAAAAAAAGAGGGAACACCAGCAGCCUUGUAUAAGCUAGAUAAAAUCUUCUGGCUUUCCGCAGCCCAGGGAGAAACAGAAAUGGUGCUGGCUAAUUUACAACAGAGGAUUGAGCAUCA
# B9: chrX:71549762:71549763:+_ENSMUSG00000019087_ENSMUST00000019231|mus_mus|mus_mus_mus_hu_False|8_18 (ssRNA)
# RNA: GGGAGUUCUACAGUCCGACGAUCAAACCCGUGUACUUCUUAUUGUUAGCACAACAUCACCAGAAAACGAUAACGACAGCCAAGCAGGACAGACAGUUAAGUAGUACUUCCACACUCCGCAAAUUCAAGGAACCUCAAACCUUACAACAGAGGAUUGAGCAUCA
# B10: chr2:125499325:125499326:+_ENSMUSG00000091337_ENSMUST00000164756|mus_mus|FALSE|FALSE (ssRNA)
# RNA: GGGAGUUCUACAGUCCGACGAUCGAGCUCUUCGGUCAGUCGAUUGACAACCAUCAGCGAAAACAGCUCUUCGAUAAAAGCUAGCUGGUCGAAAGGGCUCUUCUCACACCGCGCCUGAAAGCCGCCAUCCAGGGCAUCUCCGGCCAACAGAGGAUUGAGCAUCA
# B11: chr6:144948378:144948379:-_ENSMUSG00000030268_ENSMUST00000111742|mus_mus|FALSE|FALSE (ssRNA)
# RNA: GGGAGUUCUACAGUCCGACGAUCAGGGAACACCAGGCCAGCAGGGCUGCAUGGGGAGCCCAAAUCUGCCCCAAUUAGAAACAAACAAACAAAAAAAAAACAACCAAAACAAAAAACAAAAGAACCUCACCAGCAAAAGAAACACAACAGAGGAUUGAGCAUCA
# B12: chr1:163116941:163116942:-_ENSG00000143248_ENST00000313961|hu_mus|FALSE|FALSE (ssRNA)
# RNA: GGGAGUUCUACAGUCCGACGAUCACAAAGCAGUCAGAAAGAACCAAAAAAAAGAAAAAAAAAAGAAAAAGAAAAAAGUGAGGGCUCUUAGACAACAGAUCCACAUAACCAAACUAACAUGAGCGAAAGAGUUAGCAACACAGCCAACAGAGGAUUGAGCAUCA
# B13: chr14:76904430:76904431:+_ENSMUSG00000022010_ENSMUST00000022587|mus_mus|mus_mus_mus_hu_True|58_98 (ssRNA)
# RNA: B8 RNA with U77C, G80A, U127A, G128C, U130G, G131C, C132A, U133G, G134C, G135C
# B14: chr3:9412954:9412955:+_ENSG00000134077_ENST00000452837|hu_mus|hu_hu_hu_mus_False|58_68 (ssRNA)
# RNA: GGGAGUUCUACAGUCCGACGAUCGGUUGAUAUCUCUUCUUUGAUGGCUGGAUUUUCAUAAUAGUCCAAGAUAUGAGAAUCUAAAGCGCUGCUGGCAUGCUUUUUCUUACCAUCUUUCUCAUCUGCUUUGUCUCCUUGUCCACACAACAGAGGAUUGAGCAUCA
# B15: chr16:94664741:94664742:+_ENSMUSG00000040785_ENSMUST00000117648|mus_hu|mus_mus_mus_hu_False|1_78 (ssRNA)
# RNA: GGGAGUUCUACAGUCCGACGAUCUGGUACUGAUCUUGGUAGCUGAUAUUCAGGAGAAAUGUUGGCCAAGGGUGUAUAUAUGCUGGUGUACUGGGGCAAACCUGGUAACACGUUUAUGUAUGCUGGCGGUGUCUGGGUGCCAAACAACAGAGGAUUGAGCAUCA
# B16: chr5:37680062:37680063:+_ENSMUSG00000029121_ENSMUST00000031004|mus_hu|mus_mus_mus_hu_False|1_8 (ssRNA)
# RNA: GGGAGUUCUACAGUCCGACGAUCUUUGGGUGUAGCUGGUACCUCGUACACAGGACCGUCAUACAUGCCCCUGGAAACCCCUUGCAAUCCAAAAACCUUAUUCCUGAUUUUGACGCGCUGGUACAGGUGCUCUGGGAAUGGCUUCAACAGAGGAUUGAGCAUCA
# B17: chrX:98862621:98862622:+_ENSMUSG00000034160_ENSMUST00000044475|mus_hu|mus_mus_mus_hu_False|18_28 (ssRNA)
# RNA: GGGAGUUCUACAGUCCGACGAUCCUGCAUCUCCUUUAGAGUGUUUCCCAUAUUAGAGUAGGCAUCAGCAAAGGUAGGACUGAUUCGAAUAGCCUCCUUAUAAUGCAUCAGUGCUUCCUGCAGCUUGCCCUGCUGCUGCAGUACCAACAGAGGAUUGAGCAUCA
# B18: chr7:135840685:135840686:-_ENSMUSG00000048170_ENSMUST00000057557|mus_mus|FALSE|FALSE (ssRNA)
# RNA: GGGAGUUCUACAGUCCGACGAUCCAACUCCCUUGAUUUAUCAAGGCCGACCCUGUUUCCUUGGUUAGCAGGGAAGAAUCUAAGGGACCACUGAUUGAUCUUCACACACAGCAGAUGAGAUUAACAGCAAGGUUCUAACUUUUCCAACAGAGGAUUGAGCAUCA
# B19: 128051196_128051651_161_3pUTR_ENSG00000163161_ENST00000285398|human|control|control (ssRNA)
# RNA: GGGAGUUCUACAGUCCGACGAUCCGCCGCCGAGGGAACCGCUUCCUGAGGGUCGUUCCCCGGGGCGUCCUCUUCAUCAUCCUCUUCAUCCUCAUAGUGCCGCUUCCUGGAUUUCUUCUUGUCGCGGUCCGCUCGGUCUCUUUUCAACAGAGGAUUGAGCAUCA
# B20: chr2:27118074:27118075:-_ENSMUSG00000009621_ENSMUST00000056176|mus_mus|FALSE|FALSE (ssRNA)
# RNA: GGGAGUUCUACAGUCCGACGAUCCACAGAUAUAUAAUGGGAGACUUAGAUGAAAUAAUUACAACUUCCCCUCCCCCUUCUAAAAUACAAACAGAUAAAACAUAACAGGACAAAAAAAGCUACAACAACAGAAAAACAAACAGACAACAGAGGAUUGAGCAUCA
# B21: chr1:235506153:235506154:+_ENSG00000152904_ENST00000391855|hu_mus|FALSE|FALSE (ssRNA)
# RNA: GGGAGUUCUACAGUCCGACGAUCGAAGACAGCUACACUUACAUAUAAUAAAUAAAUCUUAAAAAAAAAAAAAAGAAAAGAUAAAUGGGAUGAAGCCACUCCUCAUUUUCAACUGAAAGAAGCUACUGAGUCUAAUCCAGAAAGCAACAGAGGAUUGAGCAUCA
# B22: chr15:12269436:12269437:+_ENSMUSG00000022200_ENSMUST00000059680|mus_mus|motif|central (ssRNA)
# RNA: GGGAGUUCUACAGUCCGACGAUCUAAAAGACUUUUUCUUCUCAUUCCACAAGCCUCUAACUGUAACCUUCCUCUCAAAGCGGAUUCAAUUAACAUACAGCCACGUAAUCCAGAUGAUAUACAGUCAUUCCAAAAUGAUGUGUACAACAGAGGAUUGAGCAUCA
# B23: chr16:94690093:94690094:+_ENSMUSG00000040785_ENSMUST00000117648|mus_hu|mus_mus_mus_hu_True|1_48 (ssRNA)
# RNA: GGGAGUUCUACAGUCCGACGAUCGGGCUGGGAUGACGGACACACAGCCUCGAUUCCAGGGGGAAAAAGUCUUAGUCGAUACUAAUUUAAAAAGUAUAAUGAUUUUUGAAAAUCAGAUUACAUCUAUAAAAGAUGAAAGCACUUCAACAGAGGAUUGAGCAUCA
# B24: chr2:27118074:27118075:-_ENSMUSG00000009621_ENSMUST00000056176|mus_mus|motif|central (ssRNA)
# RNA: B20 RNA with U80G, A81G
# Molecular target: T1, UNK ZnF1-3
# Assay: nsRBNS (natural sequence RNA bind-n-seq); RBNS binding buffer (assumed for nsRBNS): 25 mM Tris pH 7.5, 150 mM KCl, 3 mM MgCl2, 0.01% Triton X-100, 500 ug/ml BSA, 20 U/ml SUPERase-In, 4 C; UNK is unkempt and MSI1 is Musashi-1; names of the RNAs are library labels; protein concentration not given here; high values mean tight binding
row,Binder,binding signal [enrichment R]
1,B1,1.11
2,B2,0.486
3,B3,0.497
4,B4,1.05
5,B5,0.375
6,B6,0.777
7,B7,1.6
8,B8,3.33
9,B9,1.46
10,B10,1.3
11,B11,7.87
12,B12,10.6
13,B13,3.56
14,B14,0.465
15,B15,0.93
16,B16,0.776
17,B17,1.08
18,B18,1.03
19,B19,0.493
20,B20,4.31
21,B21,20.8
22,B22,0.956
23,B23,0.785
24,B24,3.78

# From article PMC12136788
